The panel holds about 79,000 compounds, 15% with a hit somewhere; the sample as a whole holds those more often. Cut-off read from the data, not from the text of the source: active = growth inhibition above about 70%; inactive = the rest.
Experiments:
[1] = NCI Yeast Anticancer Drug Screen. Data for the rad50 strain (AID 155);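 note: 0% = growth of vehicle-only cultures of the same strain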; conditions: S. cerevisiae rad50 strain growth inhibition; at 50.0 µM; hits give high values
Outline: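 Vehicle-treated cultures provide the reference for the growth inhibition reported for compound-exposed, repair-deficient yeast.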

[2] = NCI Yeast Anticancer Drug Screen. Data for the mec2-1 strain (AID 157); conditions: S. cerevisiae mec2-1 strain, at 50.0 µM, hits give high values
Outline: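 Compounds were applied to mec2-1 yeast cells. Their growth was then compared with that of vehicle-treated cultures to give growth inhibition.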

[3] = NCI Yeast Anticancer Drug Screen. Data for the sgs1 mgt1 strain (AID 161);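 note: 0% = growth of cultures given vehicle only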; conditions: S. cerevisiae sgs1 mgt1 strain, at 50.0 µM, hits give high values
Outline: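 This yeast growth screen uses a strain with defined DNA-repair lesions; compound-treated growth is compared with vehicle-treated growth.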

[4] = NCI Yeast Anticancer Drug Screen. Data for the cln2 rad14 strain (AID 165);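 note: 0% = growth equal to vehicle treated cultures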; conditions: S. cerevisiae cln2 rad14 strain, at 50.0 µM, hits give high values
Outline: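 Strain: cln2 rad14 yeast, altered in cell cycle control and DNA damage repair. Read-out: growth inhibition vs vehicle.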

[5] = NCI Yeast Anticancer Drug Screen. Data for the bub3 strain (AID 167); conditions: S. cerevisiae bub3 mutant strain, at 50.0 µM, hits give high values
Outline: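 Mutant yeast screening strain plus compound; vehicle-treated cultures serve as the 0% inhibition reference.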

[6] = NCI Yeast Anticancer Drug Screen. Data for the mlh1 rad18 strain (AID 175); conditions: S. cerevisiae mlh1 rad18 strain growth inhibition; at 50.0 µM; hits give high values
Outline: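 A repair-deficient yeast strain is exposed to test compound, and growth is scored relative to vehicle-treated controls.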

Measured: growth inhibition

O=S1(=O)OCCOS(=O)(=O)C1S(=O)(=O)c1ccc2ccccc2c1
inactive: [1] 50.5% | [2] -6.15% | [3] 9.3% | [4] 34.8% | [5] 1.4% | [6] 11.8%

C#CCNCCCn1c(=O)nc2n(-c3ccccc3)c3ccccc3nc-2c1=O
inactive: [1] 56% | [2] 19.2% | [3] 27.1% | [4] 29.4% | [5] 0.55% | [6] 43%

Nn1c(=S)[nH]nc(/C=C/c2ccc3c(c2)OCO3)c1=O
inactive: [1] 38.9% | [2] 20.1% | [3] 3.8% | [4] -19.1% | [5] 6.35% | [6] 15.6%

NCCNCc1ccccc1
inactive: [1] 5.5% | [2] -1.5% | [3] 2.85% | [4] 5.65% | [5] -1.8% | [6] 0.15%

CC12OC(=O)C(C#N)C1(C)C1C(=O)CCCC12 (centres undefined)
inactive: [1] -2.8% | [2] -7.55% | [3] 7.4% | [4] 1.9% | [5] -0.3% | [6] -8.55%

C=CCNC(=O)ON1C(=O)CCC1=O
inactive: [1] -19.8% | [2] 3.05% | [3] -35.6% | [4] -8.65% | [5] -22.9% | [6] -39.5%

CCc1cccc(C)c1NC(=O)CC1C(=O)Nc2ccccc2S1=O (centres undefined)
inactive: [1] -6.1% | [2] -0.9% | [3] 13.2% | [4] -63.7% | [5] 9.85% | [6] 27.4%

O=C(NC(=O)C(F)(F)C(F)(F)F)Nc1cc(F)ccc1F
inactive: [1] 5.15% | [2] -2.05% | [3] 1.45% | [4] -38.8% | [5] -6.55% | [6] -29%

COc1cccc(-c2nc(-c3cnccn3)n(Cc3ccccc3)n2)c1
inactive: [1] -49.1% | [2] -60.7% | [3] -59.8% | [4] -22% | [5] -46.5% | [6] -38.8%

OCc1cc2ccccc2c2c3c(ccc12)OCO3
inactive: [1] 39.9% | [2] 4.6% | [3] 20.7% | [4] -37.9% | [5] -1.05% | [6] 15.9%

COc1nc(NC2OCC(OC(C)=O)C(OC(C)=O)C2OC(C)=O)c(N=C(C)C(C)=O)c(=O)n1C (centres undefined)
inactive: [1] 30.4% | [2] 21.6% | [3] 13.4% | [4] 17.7% | [5] -1.35% | [6] 8.4%

O=C(Cn1cc[n+](CC(=O)c2ccccc2)c1)c1ccccc1
inactive: [1] -5.45% | [2] 4.7% | [3] -4% | [4] -36.6% | [5] 6.05% | [6] 63.4%

Cc1ccc(S(=O)(=O)OCC2OC(C)(C)OC2COS(=O)(=O)c2ccc(C)cc2)cc1 (centres undefined)
inactive: [1] 25% | [2] -5.65% | [3] 6.7% | [4] -38.6% | [5] 6.2% | [6] 10.3%

NS(=O)(=O)c1ccc(NC(=O)Nc2ccccc2)cc1
inactive: [1] -2.8% | [2] -5.35% | [3] 1.8% | [4] -18.1% | [5] 20.1% | [6] 22.3%

CC1CN(Cc2ccccc2)C(=O)C1=O (centres undefined)
inactive: [1] -20.4% | [2] 17.1% | [3] -21.3% | [4] -12.7% | [5] -9.8% | [6] -11.9%

CCCCCCCCCCCCCC(=O)OCC(=O)c1ccc(-c2ccccc2)cc1
inactive: [1] 23.1% | [2] 4.2% | [3] 32.5% | [4] 29.9% | [5] 11.4% | [6] 27.8%

O=C(O)C(=C\c1ccccc1)/C(=C\c1ccccc1)C(=O)OCc1ccccc1
inactive: [1] 16.9% | [2] 5.3% | [3] 19.9% | [4] -0.4% | [5] 47.5% | [6] 8.4%

O=C(CN1CCCCC1)c1ccc(CCc2ccc(C(=O)CN3CCCCC3)cc2)cc1
inactive: [1] 35% | [2] 11.3% | [3] 33.9% | [4] -61.1% | [5] 6.5% | [6] 32.2%

CN(CCS)C(=N)N
inactive: [1] 4.75% | [2] -14.9% | [3] 2.55% | [4] 7.8% | [5] -0.65% | [6] -11.4%

CCC(=O)Oc1ccc(Cl)cc1C
inactive: [1] -0.3% | [2] 7.7% | [3] 1.75% | [4] 5.55% | [5] 1.75% | [6] -13.3%

CC1(C)C(=O)CC[C@]2(C)[C@H]3C(=O)C=C4[C@H]5C[C@@](C)(C(=O)O)CC[C@]5(C)CC[C@@]4(C)[C@]3(C)CC[C@@H]12
inactive: [1] -4.8% | [2] -5.95% | [3] -3.85% | [4] -16.1% | [5] 0.15% | [6] -0.95%

N#CC(O)CCOCc1ccccc1 (centres undefined)
inactive: [1] 9% | [2] -10.1% | [3] -5.45% | [4] -18.9% | [5] -5% | [6] -14.2%

c1cc[n+](CC[n+]2ccccn2)nc1
inactive: [1] 11.7% | [2] 22% | [3] 7.65% | [4] 16.4% | [5] 45.6% | [6] 46.1%

C=CCC1(C(C)C(O)c2cc(OC)c(OC)c(OC)c2)CC(O)C=CC12OCCO2 (centres undefined)
inactive: [1] 13.9% | [2] -17.3% | [3] 1.5% | [4] 14.9% | [5] 16.2% | [6] 24.6%

NNC(=O)C(=O)N/N=C1/CCCC1C(=O)CCC(=O)Nc1ccc(Cl)cc1 (centres undefined)
inactive: [1] -4% | [2] -14.2% | [3] 0% | [4] -0.2% | [5] 0.3% | [6] -6.9%

CCCCCCCCC(Nc1ccccc1)C(O)CCCCCCCC(=O)O (centres undefined) (tested in a mixture with another compound)
inactive: [1] -0.1% | [2] 1.8% | [3] 7.5% | [4] -6.1% | [5] -7.35% | [6] 16.2%

C=C(C)C#CC1(O)C=C(OC)C(OC)=CC1=O (centres undefined)
inactive: [1] -36.4% | [2] -12.7% | [3] -10.1% | [4] -61.9% | [5] -13.1% | [6] 7.35%

C/C(=N\NC(=S)N1CC2CCC(CC2)C1)c1cccc(C)n1
inactive: [1] 22.1% | [2] -1.45% | [3] 18.8% | [4] 8.85% | [5] 18.4% | [6] 13.8%

CCOC(NC(C)=O)C(O)c1ccc(Cl)cc1 (centres undefined)
inactive: [1] 20.1% | [2] 11.2% | [3] 13.1% | [4] -41.5% | [5] -9.9% | [6] 18.2%

CC1(C)COC(c2cc(Br)ccc2Br)=N1
inactive: [1] 4.9% | [2] -16.2% | [3] 7% | [4] 3.45% | [5] -3.3% | [6] 1.35%

Cn1c(=O)c2c(nc(Br)n2CC(=O)CF)n(C)c1=O
inactive: [1] 13.2% | [2] 10.8% | [3] -3.75% | [4] -24.4% | [5] 8% | [6] 20.4%

c1ccc(N=c2snc3scc(-c4ccccc4)n23)cc1
inactive: [1] 28.4% | [2] 6.95% | [3] 13.8% | [4] 17.6% | [5] 33.5% | [6] 16.6%

CCCCOB(OCCCC)Oc1c(C(C)(C)C)cc(C)cc1C(C)(C)C
inactive: [1] 1.5% | [2] -14.2% | [3] -2.55% | [4] 15.5% | [5] -10.2% | [6] -3%

COc1cc([C@@H]2OCC3C(c4ccc5c(c4)OCO5)OCC32)cc(OC)c1OC (some centres undefined)
inactive: [1] 9.9% | [2] -17.2% | [3] 24.2% | [4] 28.6% | [5] 43.4% | [6] 18.4%

Cc1occc1C(=S)Nc1ccc(Cl)c(/C=N/OC2CCCC2)c1
inactive: [1] 13.2% | [2] 26.1% | [3] 25.1% | [4] 30.7% | [5] 19.3% | [6] 18.8%

CCOC(=O)c1c(N)n(-c2ccccc2)c(=S)n(-c2ccccc2)c1=O
inactive: [1] -17% | [2] -24.4% | [3] -32.5% | [4] 14.6% | [5] -40.2% | [6] -41.4%

CO/C(Cc1cc(O)cc(O)c1)=N\N
inactive: [1] -0.45% | [2] 6.3% | [3] 1.25% | [4] -5.65% | [5] 7.85% | [6] -4.1%

CCCCC(CC)CSCCOC(C)OCCSCC(CC)CCCC (centres undefined)
inactive: [1] 34.3% | [2] 2.25% | [3] 25.6% | [4] 39.9% | [5] 6.6% | [6] 27.9%

CC(=O)CC(=O)Nc1ccccc1C(C)C
inactive: [1] 12.9% | [2] 8.1% | [3] 16.1% | [4] 7.4% | [5] -7.85% | [6] -1.7%
